DT40 TDP1 CPT: DT40-hTDP1 cell growth loss with CPT. Potency, µM (doses to about 46.2 µM), actives largely listed as inhibitors. hit rate 12% among 420,000. chicken DT40 Tdp1-/-;hTDP1 cells + 20 nM CPT, ATP luminescence, 48 h; further: nearly all actives have a fitted effect of over 55% in size
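Cell growth measured by CellTiter-Glo luminescence after a minimum 48 h, 37 C compound exposure with 20 nM CPT in Tdp1-knockout DT40 cells stably expressing hTDP1, seeded 400/well; qHTS titration format.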
Gal4-VP16 FLuc: counter-screen for ROR gamma inhibitors: Gal4-VP16 reporter | Drosophila S2 Gal4-VP16 UAS-luciferase, luminescence, 20 h | Potency, µM (doses to about 53.6 µM), most hits filed as inhibitors | hit rate 3.5% among 310,000;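 further: Gal4-VP16 expression switched on by copper sulfate through the metallothionein promoter; nearly all actives have a fitted effect of over 50% in size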
TDP1 cell noCPT: qHTS for Inhibitors of human tyrosyl-DNA phosphodiesterase 1 (TDP1): qHTS in cells in absence of CPT. DT40 Tdp1-/- hTDP1 cells, no CPT, ATP luminescence, 48 h. Potency, µM (titrated, usually from 46.2 µM), most hits filed as inhibitors. hit rate 15% among 420,000. AID 686978, 2013; further: nearly all actives have a fitted effect of over 55% in size
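Growth kinetics read by CellTiter-Glo luminescence after ≥48 hr at 37 °C. Cells: DT40 Tdp1-/- stably carrying human TDP1, 400 per well, compound exposure in the absence of CPT (DMSO vehicle).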
ELG1 DNA repair: ELG1-dependent DNA repair inhibition. HEK293T ELG1-luciferase reporter, luminescence, 16 h; DNA damage induced by 5-fluorouridine. Potency, µM (titrated, usually from 46.1 µM), hits mostly inhibitors. hit rate 2.3% among 330,000; further: nearly all actives have a fitted effect of over 55% in size
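Step one: seed 2,000 cells per well. Step two: pin-transfer compound or DMSO alongside 5-fluorouridine. Step three: incubate 16 hr, 37 °C, 5% CO2. Step four: add ONE-Glo, wait 30 min, read luminescence.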
RORg inh: blocks mouse ROR gamma transcriptional activity; P51450; Drosophila S2 Gal4-RORgamma UAS-luciferase reporter, 20 h; Potency, µM (highest dose often 53.6 µM), most hits filed as inhibitors; hit rate 5.4% among 310,000; AID 2551; further: nearly all actives have a fitted effect of over 60% in size
Target sequence (P51450 whole entry, looked up, the tested form may be a part): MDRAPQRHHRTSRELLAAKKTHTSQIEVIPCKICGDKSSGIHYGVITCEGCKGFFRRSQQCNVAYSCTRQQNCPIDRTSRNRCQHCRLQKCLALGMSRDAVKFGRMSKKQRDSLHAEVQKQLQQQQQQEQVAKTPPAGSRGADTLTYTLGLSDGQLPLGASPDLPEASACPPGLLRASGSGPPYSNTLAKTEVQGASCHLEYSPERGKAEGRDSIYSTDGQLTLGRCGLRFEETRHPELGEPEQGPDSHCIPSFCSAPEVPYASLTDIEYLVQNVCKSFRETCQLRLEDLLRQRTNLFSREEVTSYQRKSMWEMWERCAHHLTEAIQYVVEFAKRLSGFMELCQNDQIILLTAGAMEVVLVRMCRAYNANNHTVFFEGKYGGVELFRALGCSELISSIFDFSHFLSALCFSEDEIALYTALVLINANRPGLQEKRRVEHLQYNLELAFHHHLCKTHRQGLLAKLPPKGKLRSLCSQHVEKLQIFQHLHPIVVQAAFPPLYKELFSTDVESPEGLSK
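Luciferase reporter read in Schneider cells carrying Gal4-RORγ (mouse) and UAS-Photinus luciferase; cells given compound 1 h before 700 uM copper sulfate induction, then incubated 20 h at ambient temperature.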
IL1B secr inh: blocks inflammasome-driven IL-1 beta release; THP-1 LPS/ATP IL-1B secretion, AlphaLISA, 16 h; active compounds read low; hit rate 4.7% among 360,000; activity change, % at 57.5 µM; in the data active means activity change below about -50%; inconclusive means mostly about -30% to -49%
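Secreted IL-1B measured by AlphaLISA bead assay after 16 h compound exposure of THP-1 cells; compounds (final up to 57.5 uM) added 1 h before LPS (250 ng/mL) and ATP (1.25 mM) stimulation; lower signal means less secretion.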
Hits are given with their value; . = inactive; ? = inconclusive; / = not tested or not shown. The list is not random: actives were taken first. Their share in the collection is about 21%. Unless noted, the call rests on the fitted dose curve; in most records, active means well fitted curve in the direction sought with a large enough effect; inconclusive means small, poorly fitted or top-dose-only effect, or another doubt; inactive means no such curve, though single readings can be large; an effect the other way counts as inactive or inconclusive.

SMILES | DT40 TDP1 CPT | Gal4-VP16 FLuc | TDP1 cell noCPT | ELG1 DNA repair | RORg inh | IL1B secr inh
Cc1nn(-c2ccccc2)c(C)c1/C=N/NC(=O)c1cc(-c2cccs2)[nH]n1 | 0.82µM | . | 0.0082µM | ? | . | .
O=C1CCN(Cc2ccco2)C(=S)N1 | . | / | . | / | / | .
COc1ccccc1Nc1nc(-c2sc(NC(=O)c3ccco3)nc2C)cs1 | 16.4µM | . | 14.6µM | ? | . | .
CC(C)c1ccc(CNc2nc(-c3ccco3)nn2S(=O)(=O)c2ccc(F)cc2)cc1 | 21µM | / | ? | / | / | /
c1ccc(Nc2ncnc3sccc23)cc1 | . | . | . | . | . | .
O=c1cc(O)c2sc3nc4c(c(C(F)(F)F)c3c2[nH]1)CCCCC4 | . | . | ? | . | . | .
COc1cc2nc3c(c([Si](C)(C)C(C)(C)C)c2cc1OC)Cn1c-3cccc1=O | / | . | / | / | . | /
CC(=O)Nc1ccc(NC(=O)CSc2nccn2Cc2ccccc2)cc1 | ? | . | ? | 21µM | . | .
COCC(=O)Nc1cc(C(=O)N2CCCOc3c(cccc3OC)C2)c2c(c1)nc(C1CCC1)n2C | . | / | . | / | / | /
O=S1(=O)CC(N2CCCC2)CN1Cc1cn(Cc2cccc(Cl)c2)nn1 (stereo not drawn) | . | / | . | / | / | .
CC(C)CC(N)c1csc(NC(=O)Nc2ccccc2C(C)C)n1 (stereo not drawn) | ? | / | 14.6µM | / | / | ?
Cc1ccc(-c2nn(-c3ccccc3)cc2C=C2C(=O)CC(C)(C)CC2=O)cc1 | 14.6µM | . | ? | . | . | .
Cn1c(-c2ccc(C=O)s2)nc2ccccc21 | . | . | . | ? | ? | .
COc1ccc(NC(=O)C(c2ccccc2)N2CCN(c3ccccn3)CC2)cc1Cl (stereo not drawn) | 23µM | . | ? | ? | . | .
CCNC(=S)N/N=C/c1ccco1 | . | 3.2µM | . | . | 2.2µM | .
CCc1ccc(NC(=O)c2c(Cl)nc(C)c(Cl)c2C)cc1 | ? | . | 26µM | ? | . | .
CCOC(=O)c1ccc(-c2c(C(=O)OCC)oc3cc(O)c(CC)cc3c2=O)o1 | 15µM | ? | 12µM | ? | 3.2µM | .
COc1cc(C(=O)NCC(c2ccc3c(c2)OCO3)N2CCOCC2)cc(OC)c1OC (stereo not drawn) | 12µM | / | ? | / | / | /
O=C(COC(=O)COc1ccccc1)NCc1ccco1 | . | / | . | . | / | .
COc1ccc(C2NC(=O)NC(C)=C2C(=O)OC2CCCCC2)cc1 (stereo not drawn) | 18µM | / | ? | / | / | .
CCCCN(CCCC)Cc1cc(=O)oc2ccc3ccccc3c12 | ? | / | 16µM | / | / | .
CN(C)C1=NC[C@H](Cc2ccccc2)N1CC1CCCC1 | 15µM | / | 23µM | . | / | .
CCCN1C(=O)c2cc(C(=O)NCc3ccc(OC)cc3)ccc2C1O (stereo not drawn) | . | . | . | . | . | .
CCC(C)Sc1oc(-c2ccco2)nc1S(=O)(=O)c1ccc(Cl)cc1 (stereo not drawn) | 18µM | / | ? | / | / | /
S=C(NCCc1ccccc1)NCc1cccc(Cl)c1 | . | . | . | . | . | .
Cc1nc2ccc(C(=O)Nc3ccc4c(c3)OCC(=O)N4)cn2c1N(C)C(=O)CCc1ccccc1 | ? | / | 18µM | / | / | .
COc1ccc(OC)c(NC(=O)c2cc(-c3cc(C)cc(C)c3O)n[nH]2)c1 | ? | ? | ? | . | . | .
CCc1nnc(N/N=C/c2ccc(O)c(OC)c2)n1N | ? | 12.6µM | . | . | 15.8µM | .
